Data published in PubChem BioAssay AID624417 (National Center for Advancing Translational Sciences (NCATS), 2012).
About 6,400 (1.6%) of roughly 410,000 compounds were called active. Another 20% or so got no clear call; they are omitted. What follows is part of a selection rich in actives, with near analogues and random picks from the rest. Where a call stands in place of a potency, no number is given. A number with no mark means an inactive call. Calls come from the whole dose curve; as a rule, active = well fitted inhibition curve with a large enough effect; inconclusive = small, poorly fitted or top-dose-only effect; inactive = no such curve, though single readings can be large or run the other way. Peptide text beside a SMILES is read from it. * marks the point of attachment. Bz = O=C(c1ccccc1)*

Target: Glucagon-like peptide 1 receptor (Homo sapiens) (UniProt P43220)
Test: qHTS of GLP-1 Receptor Inverse Agonists (Inhibition Mode); note: nearly all actives have a fitted effect of over 55% in size
Conditions: HEK293 GLP-1R CRE-luciferase, luminescence, 24 h, GLP-1R form is constitutively active; series mostly up to 38.3 µM
Outline: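 Stable HEK293 clone (constitutively active GLP-1R + cAMP-response luciferase); 200 cells/uL plated, 12 h pre-culture, compound 24 hr, 37 deg C/5% CO2; detection reagent 12 min RT; luminescence.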
Potency is the fitted concentration of half-maximal effect.

Glucagon-like peptide 1 receptor (Homo sapiens), sequence (P43220 whole entry, looked up): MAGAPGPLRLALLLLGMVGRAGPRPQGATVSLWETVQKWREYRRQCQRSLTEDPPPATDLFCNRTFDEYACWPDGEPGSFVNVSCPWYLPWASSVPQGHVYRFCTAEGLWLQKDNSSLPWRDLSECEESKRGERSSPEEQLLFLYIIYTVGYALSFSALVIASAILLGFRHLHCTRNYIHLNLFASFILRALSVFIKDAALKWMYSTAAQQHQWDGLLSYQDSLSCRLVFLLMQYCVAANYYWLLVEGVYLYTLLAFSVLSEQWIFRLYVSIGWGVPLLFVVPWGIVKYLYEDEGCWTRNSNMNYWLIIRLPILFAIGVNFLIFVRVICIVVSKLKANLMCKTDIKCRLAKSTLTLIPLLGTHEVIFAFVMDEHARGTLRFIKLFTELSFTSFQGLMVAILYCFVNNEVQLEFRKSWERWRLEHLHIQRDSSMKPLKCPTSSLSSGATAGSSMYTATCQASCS

| SMILES | Potency | activity change, negative = inhibition |
| --- | --- | --- |
| CN(C)CCN(C(=O)CN1C(=O)c2ccccc2C1=O)c1nc2cc3c(cc2s1)OCCO3 | inactive | – |
| CCOC(=O)C1C(C)C(C(C)(C)C)N(S(=O)(=O)c2ccc(C)cc2)C1c1ccccc1 (stereo not given) | inactive | – |
| COc1ccc(NC(=O)CCN2CCN(CCO)CC2)cc1 | inactive | – |
| O=C(Cc1cccs1)N/N=C/c1ccc(OCc2ccccc2)cc1 | inactive | – |
| CCOC(=O)[C@]12CCCC=C1N(CCC1=CCCCC1)C(=O)[C@H](CC(=O)N1CCOCC1)C2 | inactive | – |
| C=CCOc1ccccc1CNn1c(C)n[nH]c1=S | inactive | – |
| COc1ccc(N2C(=O)C(Cc3ccccc3)NC2=S)cc1 (stereo not given) | inactive | – |
| Cc1cccc2nc(-c3ccc(Cl)s3)c(Nc3ccc4c(c3)OCCO4)n12 | 10 µM (active) | – |
| COc1cc2nnn(-c3ccncc3)c2cc1OC | inactive | – |
| Cc1ccc(NC(=O)Cn2cnc3nc4c(cc3c2=O)CCCC4)cc1Cl | inactive | – |
| Cc1ccc(-c2ccc(C3=CC(=O)CC(C)(C)C3=O)cc2)cc1 | inactive | – |
| O=[N+]([O-])c1ccc(N2CCN(CC(O)COc3ccccc3)CC2)cc1 (stereo not given) | inactive | – |
| CC(=O)Nc1ccc(-c2ccnc3c2CC(C(=O)NC(C)C)O3)cc1 (stereo not given) | inactive | – |
| CCCOc1ccc(NC(=O)CC2C(=O)N(c3ccccc3)C(=O)N2Cc2ccco2)cc1 (stereo not given) | inactive | – |
| O=S(=O)(c1ccc2nc(N3CCN(c4cccc(Cl)c4)CC3)ccc2c1)N1CCCCC1 | inactive | – |
| C[C@H](CO)N1C[C@H](C)[C@@H](CN(C)C(=O)C2CCCCC2)OCc2cnnn2CCCC1=O | inactive | – |
| Cc1cccnc1NC(=O)c1cccc(S(=O)(=O)N2CCN(c3ccc(F)cc3)CC2)c1 | inactive | – |
| Cc1ccc(-c2nn(-c3ccccc3)cc2/C=C/C(=O)Nc2cccc(S(N)(=O)=O)c2)cc1 | 5.01 µM (active) | – |
| O=C(Nc1cccc(-c2cccc(Cl)c2)c1)C1CCN(C2CCC2)CC1 | 6.31 µM (active) | – |
| C[C@@H]1CN([C@H](C)CO)C(=O)CCCn2cc(nn2)CO[C@H]1CN(C)S(C)(=O)=O | inactive | – |
| CN(Cc1ccccc1)C(=O)COc1ccccc1 | inactive | – |
| CCCn1c(C(O)c2cc(OC)ccc2OC)nc2ccccc21 (stereo not given) | inactive | – |
| O=[N+]([O-])c1ccc(C(S(=O)(=O)Cc2ccccc2)S(=O)(=O)Cc2ccccc2)cc1 | inactive | – |
| CN(C)C(CNC(=O)c1cccc(S(=O)(=O)N2CCc3ccccc3C2)c1)c1ccccc1 (stereo not given) | inactive | – |

| SMILES | Potency | activity change, negative = inhibition |
| --- | --- | --- |
| O=C(CSc1ccc(-c2ccc(Br)cc2)nn1)NCC1CCCO1 (stereo not given) | inactive | – |
| Cc1nc2ccccc2c(=O)n1NC(=O)c1ccccc1 | inactive | – |
| CC1=NN(C(=O)Cc2ccc(C)cc2)C(O)(c2cccnc2)C1 (stereo not given) | inactive | – |
| CC1(C(=O)NS(=O)(=O)c2cccc(OC(F)F)c2)CCN1C(=O)COc1ccc(Cl)cc1 (stereo not given) | inactive | – |
| CC(=O)Nc1ccc(NC(=O)c2cc3sccc3n2Cc2ccc(F)cc2)cc1 | inactive | – |
| OC[C@@H]1CN(Cc2ccncc2)C[C@H](n2cnc3c(N4CCN(c5ccccc5)CC4)ncnc32)O1 | inactive | – |
| O=C(NCCc1csc(-c2ccccc2)n1)c1ccccc1F | inactive | – |
| Cc1nc2ccccn2c(=O)c1NC(=O)c1ccc(Br)o1 | inactive | – |
| Cc1cc(Br)cn2c(Cc3ccccc3C(F)(F)F)c(-c3ccc(Cl)cc3)nc12 | inactive | – |
| CCOC(=O)N1CCN(C(c2ccnc3ccccc23)c2nnnn2-c2c(C)cccc2C)CC1 (stereo not given) | inactive | – |
| CCN(CC)CCCNC(=O)c1ccc2c(=O)n(Cc3ccc4c(c3)OCO4)c(=S)[nH]c2c1 | – | -18.1% [at 7.66 µM] |
| O=C(NCc1ccco1)c1cccc(-c2ccc3nncn3c2)c1 | inactive | – |
| CCCCn1c(CN2CCN(CCO)CC2)nc2ccccc21 | inactive | – |
| COCCCn1c(C(=O)NC2CCCCC2)cc2c(=O)n3cccc(C)c3nc21 | inactive | – |
| CCc1cccc(NC(=O)CCCN2C(=O)C(c3ccccc3)Oc3cccnc32)c1 (stereo not given) | 7.94 µM (active) | – |
| COc1ccc2sc(-c3ccc(S(C)(=O)=O)cc3)c(-c3ccc(C(N)=O)cc3)c2c1 | inactive | – |
| O=C(COC(=O)c1cccc(Cl)c1Cl)NC1CCCCCC1 | inactive | – |
| Cc1ccc(C)c(OCC(=O)NNC(=O)C2CCC2)c1 | inactive | – |
| COc1ccc(CNC2CCCCC2)cc1 | inactive | – |
| O=S(=O)(c1ccccc1)N1CCc2ccccc21 | inactive | – |
| Cc1ccc(CNC(=O)CSc2c3c(nc4cc(Cl)ccc24)CCCC3)cc1 | inactive | – |
| Cc1ccc(C(=O)OCC(=O)NC2CCCCCCC2)cc1C | inactive | – |
| COCCNC(=O)C1C(=O)Nc2ccccc2C(=O)N1c1ccc2c(c1)OCCO2 (stereo not given) | inactive | – |
| COc1cc(Nc2nc(-c3ccc(OC)c(OC)c3)nc3ccccc23)cc(OC)c1 | 11.2 µM (active) | – |

| SMILES | Potency | activity change, negative = inhibition |
| --- | --- | --- |
| CN1OC[C@@H]2CN(C(=O)c3cccnc3)[C@H](c3ccc(N4CCCCC4)cc3)C[C@@H]21 | inactive | – |
| CCc1cc(C(=O)N(CC)CC(=O)Nc2c(F)cccc2F)sc1C | inactive | – |
| CCNC(=O)c1cc2c(c(-c3cccc(-c4cncnc4)c3)n1)[C@H](CCO)N(C(C)=O)C2 | inactive | – |
| Cc1cccc(Nc2nc(-c3ccccc3)cs2)n1 | 3.16 µM (active) | – |
| Cc1ccc2cccc(NC(=O)c3ccc(OC(C)C)cc3)c2n1 | inactive | – |
| CCCCN(C)C(=O)C1CCN(Cc2ccccn2)CC1 | inactive | – |
| Fc1ccc(-c2ccc(CNCc3ccccn3)o2)cc1Cl | inactive | – |
| COC(=O)[C@]12CCCCC=C1N(Cc1ccco1)C(=O)[C@H](CC(=O)NCCCCc1ccccc1)C2 | inactive | – |
| CC1(C(=O)NS(=O)(=O)c2ccccc2)CCN1C(=O)c1ccccc1 (stereo not given) | inactive | – |
| CCCCCCSc1ccc([C@@H]2[C@@H]3C(=O)N(CC)C(=O)[C@@H]3[C@]3(C(=O)OC)CCCCN23)cc1OC | 11.2 µM (active) | – |
| CCc1nc2c(OCc3ccc(F)c(F)c3)cccn2c1N(C)C(=O)c1ccco1 | inactive | – |
| O=C(NC(Cc1ccccc1)C(=O)N1CCCC1C(=O)O)c1ccccc1 (stereo not drawn) (Bz-Phe-Pro-OH; configuration not given here) | inactive | – |
| O=C(CN1CCCCCC1)Nc1ccc(Br)cc1[N+](=O)[O-] | inactive | – |
| CCCCNC(=O)C[C@@H]1C[C@@]2(C(=O)OC)CC(C)(C)CC=C2N(Cc2ccco2)C1=O | inactive | – |
| Cc1cccc(Nc2ccccc2C(=O)NCc2ccco2)c1C | 12.6 µM (active) | – |
| CCCNC(=O)c1cc(C2CCCCN2S(=O)(=O)c2ccc(C#N)cc2)on1 (stereo not given) | inactive | – |
| COc1cccc(NC(=O)N(C)C[C@@H]2Oc3ncc(Br)cc3C(=O)N([C@@H](C)CO)C[C@H]2C)c1 | inactive | – |
| COc1ccc(C(=O)Nc2onc3c2CCCC3)cc1 | 11.2 µM (active) | – |
| COc1cccc(CN(C)C(=O)CC[C@H]2O[C@@H](n3cnc4c(NC(=O)c5ccccc5)ncnc43)[C@H](O)[C@@H]2O)c1 | inactive | – |
| O=C(Nc1ccc(S(=O)(=O)Nc2nccs2)cc1)c1cc(-c2ccncc2)nc2ccccc12 | inactive | – |
| OC[C@@H]1CN(Cc2ccc(-c3ccccc3)cc2)C[C@H](n2cnc3c(NC4CCCC4)ncnc32)O1 | 8.91 µM (active) | – |
| COc1ccc(CCNC(=O)CN(c2ccccc2)S(=O)(=O)c2ccccc2)cc1 | inactive | – |
| O=C(NCc1ccccc1)C1c2ccccc2OCC(=O)N1C1CC1 (stereo not given) | inactive | – |
| O=C1[C@H]2[C@@H](c3ccc(C(F)(F)F)cc3)N[C@]3(CCCN(Cc4ccc(Br)cc4)C3=O)[C@H]2C(=O)N1Cc1ccccc1 | 2.82 µM (active) | – |

| SMILES | Potency | activity change, negative = inhibition |
| --- | --- | --- |
| COc1cc(C(O)c2nc(-c3cccc(C(=O)O)c3)cs2)ccc1F (stereo not given) | inactive | – |
| c1ccc2cc3c(NCCN4CCOCC4)ccnc3cc2c1 | 10 µM (active) | – |
| CCCCn1c(CCCNC(=O)CC)nc2ccccc21 | inactive | – |
| O=C(Nc1cccc2ccccc12)N1CCN(Cc2ccc3c(c2)OCO3)CC1 | inactive | – |
| O=C(NCc1ccc(F)cc1)c1cc(C2CCCCN2C(=O)c2ccccn2)on1 (stereo not given) | inactive | – |
| CN1CCN(S(=O)(=O)c2ccc(N3CCN(c4ccccc4O)CC3)c([N+](=O)[O-])c2)CC1 | 10 µM (active) | – |
| CC12c3ccccc3C(c3ccccc31)C1C(=O)N(Cc3cccnc3)C(=O)C12 (stereo not given) | 8.91 µM (active) | – |
| CCc1cccc(C)c1N1C(=O)CN(Cc2ccccc2)C1=S | 5.62 µM (active) | – |
| Clc1ccccc1Nc1nc(NCc2cccs2)nc2ccsc12 | inactive | – |
| CCCNC(=O)C1(C)CCN1C(=O)C1(c2ccccc2)CC1 (stereo not given) | inactive | – |
| CCCN(CC(=O)Nc1ccccc1C)C(=O)c1ccc2[nH]c3c(c2c1)CC(C)CC3 (stereo not given) | 5.62 µM (active) | – |
| CC1Oc2ccccc2N(Cc2cccnc2)C1=O (stereo not given) | inactive | – |
| CC(C)CNC(=O)C1(C)CCCN1C(=O)CSc1ccccc1 (stereo not given) | inactive | – |
| CCc1cccc(C)c1NS(=O)(=O)c1cc(Br)cnc1N | 10 µM (active) | – |
| O=C(O)/C=C/C(=O)NNc1ccc([N+](=O)[O-])cc1 | 8.91 µM (active) | – |
| Cc1cccc(C)c1NC(=O)CNC(=O)c1ccc(N2CCOCC2)c([N+](=O)[O-])c1 | inactive | – |
| CCOc1ccc(C(=O)Nc2ccc3nc4c(c(Nc5ccccc5OC)c3c2)CCCC4)cc1 | inactive | – |
| CC1(C(=O)NS(=O)(=O)c2ccccc2Cl)CCN1C(=O)c1cccc(F)c1 (stereo not given) | inactive | – |
| CCCCCCCCN1C(=O)[C@H](CC(=O)NCC23CC4CC(CC(C4)C2)C3)C[C@@]2(C(=O)OC)CCCCC=C12 | inactive | – |
| COc1ccc(C(CNC(=O)c2cccc(S(=O)(=O)Nc3ccc(Br)cc3)c2)N(C)C)cc1 (stereo not given) | 10 µM (active) | – |
| O=C(c1cccs1)N1CCN(Cc2ccc3c(c2)OCO3)CC1 | inactive | – |
| COc1cccc(C2c3[nH]c4ccccc4c3CCN2Cc2cccc(C)n2)c1 (stereo not given) | 11.2 µM (active) | – |
| Nc1nc2ncccn2c1-c1ccccc1 | inactive | – |
